Measured values as given in PubChem BioAssay (EPA / NIEHS).
Where “and” joins values, the source holds several entries; their conditions need not be identical. Equal values may be shown once. Calls of active or inactive are those of the source. How the source made its calls: active means hit-call score of the fitted dose curve at least 0.9, where 1 is the maximum; inactive means score below 0.9.

The compounds below were run against Aryl hydrocarbon receptor (Homo sapiens) (UniProt P35869) (assay: ATG_Ahr_CIS: Attagene CIS-FACTORIAL HepG2 Assay for human Aryl Hydrocarbon Receptor (Ahr) (AID 2282930)). Conditions: HepG2 AhR cis-factorial reporter transcription; actives raise or lower the signal.
Procedure: ATG_CIS is a cell-based, multiplexed-readout assay that uses HepG2, a human liver cell line, with measurements taken at 24 hours after chemical dosing in a 24-well plate.ATG_Ahr_CIS is one of 52 assay component(s) measured or calculated from the ATG_CIS assay. It is designed to make measurements of mRNA induction, a form of inducible reporter, as detected with fluorescence intensity signals by Reverse transcription polymerase chain reaction (RT-PCR) and Capillary electrophoresis technology.Data from the assay component ATG_Ahr_CIS was analyzed into 1 assay endpoint. This assay endpoint, ATG_Ahr_CIS, was analyzed with bidirectional fitting relative to DMSO as the negative control and baseline of activity. Using a type of inducible reporter, measures of mRNA for gain or loss-of-signal activity can be used to understand the reporter gene at the transcription factor-level as they relate to the gene AHR. Furthermore, this assay endpoint can be referred to as a primary readout, because this assay has produced multiple assay endpoints where this one serves a reporter gene function. To generalize the intended target to other relatable targets, this assay endpoint is annotated to the dna binding intended target family, where the subfamily is basic helix-loop-helix protein.
Human liver HepG2 cells are transiently transfected with multiple reporter transcription units (MRTUs) in 6-well plates using FuGene 6 reagent (Roche; 3 ml FuGene/1 mg DNA). The MRTU constructs are regulated by a cis-regulating element (promoter). […] A major difference between the CIS and TRANS system is that in CIS activities of endogenous TFs are measured, whereas the TRANS assay evaluates changes in activities of exogenous, chimeric NR-Gal4 proteins. […] At the end of 24 hour incubation, total RNA was isolated using TriZol reagent (Invitrogen). The isolated RNA is then reverse-transcribed using oligo(dT) primer and Mo-MLV reverse transcriptase (Invitrogen) with DNAse I (Ambion) treatment for 30 min. The one-tenth of the produced cDNA was amplified by PCR using Taq DNA polymerase (Invitrogen) and two reporter sequence-specific primers. The PCR products were fluorescently labeled by primer extension with 6-arboxyfluorescein (6-FAM) 5'-labeled reporter sequence-specific primer (2 min at 95 C, 20 s at 68 C and 10 min at 72 C) and these products were digested with 5U of HpaI (New England Biolabs) for 2h at 37 C. […] The raw capillary electrophoresis data was processed using Attagraph software (Attagene).

Aryl hydrocarbon receptor (Homo sapiens), sequence (P35869 whole entry, looked up): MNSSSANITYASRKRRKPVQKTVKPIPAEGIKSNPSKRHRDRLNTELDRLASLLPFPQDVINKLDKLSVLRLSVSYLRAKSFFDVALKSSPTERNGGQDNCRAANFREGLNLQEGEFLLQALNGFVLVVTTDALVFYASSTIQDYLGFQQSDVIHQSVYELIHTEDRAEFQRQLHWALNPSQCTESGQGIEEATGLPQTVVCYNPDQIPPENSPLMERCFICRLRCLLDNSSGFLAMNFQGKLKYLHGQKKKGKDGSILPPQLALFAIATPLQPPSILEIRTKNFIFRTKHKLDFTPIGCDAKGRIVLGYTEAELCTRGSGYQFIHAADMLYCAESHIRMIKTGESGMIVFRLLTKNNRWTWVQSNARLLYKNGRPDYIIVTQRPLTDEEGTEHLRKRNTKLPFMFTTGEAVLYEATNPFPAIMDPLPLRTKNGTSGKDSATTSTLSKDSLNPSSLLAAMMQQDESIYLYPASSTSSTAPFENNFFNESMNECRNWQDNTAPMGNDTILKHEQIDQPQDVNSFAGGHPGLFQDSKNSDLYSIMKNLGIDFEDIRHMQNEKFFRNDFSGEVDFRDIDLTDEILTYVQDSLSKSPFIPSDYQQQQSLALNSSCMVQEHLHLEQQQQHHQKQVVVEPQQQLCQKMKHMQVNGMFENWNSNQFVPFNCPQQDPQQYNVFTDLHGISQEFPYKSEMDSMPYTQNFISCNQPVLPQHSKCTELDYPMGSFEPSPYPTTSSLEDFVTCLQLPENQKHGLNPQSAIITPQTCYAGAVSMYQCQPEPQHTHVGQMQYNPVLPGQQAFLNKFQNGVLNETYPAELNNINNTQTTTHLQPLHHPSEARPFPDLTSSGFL

SMILES	outcome	AC50
c1cc2c3c(cccc3c1)CC2	inactive	–
CCOP(=S)(NC(C)C)Oc1ccccc1C(=O)OC(C)C (stereo not given)	inactive	–
Nc1cc2c3c(c1)C(c1ccccc1)=N[C@@H](NC(=O)c1cccnc1)C(=O)N3CC2	inactive	–
O=C(CBr)OCc1ccccc1	inactive	–
CCN(CC)c1ccccc1	inactive	–
O=P1(N(CCCl)CCCl)NCCCO1 (stereo not given)	inactive	–
O=S1(=O)OCC2C(CO1)C1(Cl)C(Cl)=C(Cl)C2(Cl)C1(Cl)Cl (stereo not given)	–	2.9 µM (active)
CC(Cl)(Cl)C(=O)O	inactive	–
O=C(O)CF	inactive	–
COP(N)(=S)OC	inactive	–
CCOS(=O)(=O)OCC	inactive	–
CC1=C(C(=O)Nc2ccccc2)S(=O)(=O)CCO1	inactive	–
N#C/C=C/c1ccccc1	inactive	–
O=c1ssc(Cl)c1Cl	inactive	–
c1ccc(OP(Oc2ccccc2)Oc2ccccc2)cc1	inactive	–
c1nc[nH]n1	inactive	–
CCOP(=S)(OCC)SCS(=O)(=O)CC	inactive	–
NNC(N)=S	inactive	–
CCCCN(CCCC)N=O	inactive	–
O=C(O)C1C(C(=O)O)C2(Cl)C(Cl)=C(Cl)C1(Cl)C2(Cl)Cl (stereo not given)	inactive	–

SMILES	outcome	AC50
ClC(Cl)(Cl)c1ccccc1	inactive	–
O=C(O)C(F)(F)C(F)(F)C(=O)O	inactive	–
O=c1[nH]c2ccccc2c(=O)o1	–	89.5 µM (active)
Cc1cc(C)c(C(=O)P(=O)(c2ccccc2)c2ccccc2)c(C)c1	inactive	–
CC(=O)CCc1ccc2c(c1)OCO2	inactive	–
CC(C)(C)c1ccc(O)cc1	inactive	–
CC(C)Nc1ccc(Nc2ccccc2)cc1	inactive	–
Cn1[nH]nnc1=S	inactive	–
CSC(C)(C)C=NO	inactive	–
OCC(F)(F)OC(F)(F)C(F)(F)OC(F)(F)C(F)(F)OC(F)(F)F	inactive	–
Cc1ccc([N+](=O)[O-])cc1C	inactive	–
O=S(=O)(F)C(F)(F)C(F)(F)C(F)(F)C(F)(F)C(F)(F)C(F)(F)C(F)(F)C(F)(F)F	inactive	–
O=C(O)C=CC(F)(C(F)(F)F)C(F)(F)F	inactive	–
O=C(O)C(F)(F)OC(F)(F)C(F)(F)OC(F)(F)F	inactive	–
C/C(=N\NC(=O)Nc1cc(F)cc(F)c1)c1ncccc1C(=O)O	–	57.2 µM (active) and 46.1 µM (active)
CCOP(=O)(O)C(N)=O	inactive	–
O=S(=O)(c1ccc(O)cc1)c1ccc(O)cc1	inactive	–
Nc1ccc(Sc2ccc(N)cc2)cc1	–	19.4 µM (active)
ClC(Cl)=C(c1ccc(Cl)cc1)c1ccccc1Cl	–	27.2 µM (active)
CCCCOCC1CO1 (stereo not given)	inactive	–
